Only some compounds are listed: those with a hit (about 3% of all), similar ones and a draw of the others.
BH1578 lux ind – induces V. cholerae light production without autoinducers; AID 588436; V. cholerae BH1578 lux reporter, luminescence, 6 h; 350,000 compounds, 0.16% hits; activation, % at 18.7 µM; in the data active = activation mostly above about 9.7%, no sharp cut-off
GDH-TPI counter-1 – counter-screen for M. tuberculosis FBA inhibitors: GDH-TPI coupled enzymes; GDH-TPI coupled enzyme counterscreen, NADH absorbance; inhibition, % at 4.8 µM; 360,000 compounds, 1.2% hits; in the data active = inhibition above about 30%;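 note: 0% = DMSO wells and 100% = wells lacking the enzyme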
FBA Mtb inh – inhibits M. tuberculosis FBA enzyme | 360,000 compounds, 2.3% hits | inhibition, % at 1 µM | purified M. tuberculosis FBA, fluorescence read-out;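 note: 0% = vehicle and 100% = reference inhibitor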
Target sequence (P9WQA3 whole entry, looked up): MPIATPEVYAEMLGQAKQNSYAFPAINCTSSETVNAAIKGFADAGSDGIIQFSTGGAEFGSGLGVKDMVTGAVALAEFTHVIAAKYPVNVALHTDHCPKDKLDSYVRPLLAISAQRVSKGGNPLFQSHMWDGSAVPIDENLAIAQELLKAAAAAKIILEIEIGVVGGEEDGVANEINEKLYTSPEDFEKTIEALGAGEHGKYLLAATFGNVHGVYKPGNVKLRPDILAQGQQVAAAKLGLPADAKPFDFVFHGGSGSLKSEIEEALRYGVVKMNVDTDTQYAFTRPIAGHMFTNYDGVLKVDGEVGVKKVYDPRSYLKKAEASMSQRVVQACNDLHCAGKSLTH
BioA inh – blocks M. tuberculosis BioA enzyme activity; 360,000 compounds, 0.096% hits; AID 602481; purified M. tuberculosis BioA enzyme, plate reader; inhibition, % at 9.99 µM; in the data active = inhibition above about 40%
Mtb FBA confirm – Mtb FBA inhibition, confirmed | inhibition, % at 1 µM | AID 651616 | 5,600 compounds, 78% hits | purified M. tuberculosis FBA, fluorescence read-out | shares compounds with FBA Mtb inh;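 note: 0% = vehicle wells and 100% = reference inhibitor wells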
GDH-TPI counter-2 – GDH-TPI inhibition counter-screen for FBA inhibitors. 5,600 compounds, 81% hits. inhibition, % at 1 µM. GDH-TPI coupled enzyme counterscreen, fluorescence. shares compounds with FBA Mtb inh; in the data active = inhibition above about 10%
* = called active by the depositor; i = inactive; . = not tested or not shown; + = active, no number. Cut-off read from the data, not from the text of the source, unless noted: active = inhibition above about 27%; inactive = the rest.

SMILES	BH1578 lux ind	GDH-TPI counter-1	FBA Mtb inh	BioA inh	Mtb FBA confirm	GDH-TPI counter-2
Cc1cc(Oc2nc3ccccn3c(=O)c2/C=C(\C#N)C(=O)NC2CCS(=O)(=O)C2)ccc1Cl (stereo unspecified)	0	2	45*	1	139*	113*
Cc1ccc(S(=O)(=O)Nc2ccc3c(c2)C(=O)N([C@@H](C)CO)C[C@@H](C)[C@H](CN(C)C(=O)c2ccccc2)OCCCC[C@H](C)O3)cc1	.	.	.	0	.	.
COc1ccc2[nH]c3c(N4CCN(Cc5ccc6c(c5)OCO6)CC4)ncnc3c2c1	0	17	35*	1	79*	53*
COc1ccc(NC(=O)N(C)C[C@H]2Oc3ccc(NS(=O)(=O)c4ccc(Cl)cc4)cc3CC(=O)N([C@@H](C)CO)C[C@@H]2C)cc1	.	.	.	-2	.	.
O=C(O)c1ccc(-c2ncc[nH]2)cc1	0	-2	49*	0	0	2
O=C(CN1C(=O)c2cccc3cccc(c23)C1=O)NCCCO	i	17	52*	-1	27	24*
O=C(COC(=O)c1cc(-c2cccs2)nc2ccccc12)NC1CCS(=O)(=O)C1 (stereo unspecified)	0	15	48*	.	44*	29*
CCOc1cc2c(C#N)c(N3CCCCC3)nc(N)c2c(N)n1	i	7	28*	0	84*	53*
CCc1ccc2[nH]c(=O)c(C3C(C#N)=C(N)Oc4c3ccc3cccnc43)cc2c1 (stereo unspecified)	i	25	2	4	.	.
O=C(NNC(=O)c1ccc2ccccc2c1O)Nc1ccc(F)cc1	-1	9	37*	-1	+	174*
Cc1oc(-c2cccs2)nc1CSCC(=O)N1CCC2(CC1)OCCO2	i	-6	28*	.	164*	144*
C[C@@H]1CCCCO[C@H](CN(C)S(C)(=O)=O)[C@@H](C)CN([C@@H](C)CO)C(=O)c2cc(NC(=O)c3ccccc3)ccc2O1	.	.	.	0	.	.
CC(=O)c1cccc(OCC(=O)c2cc(C)n(-c3cc(C)on3)c2C)c1	0	4	1	11	.	.
O=C(C[C@@H]1CC[C@H](NC(=O)c2ccc3c(c2)OCO3)[C@H](CO)O1)NC1Cc2ccccc2C1	.	.	.	6	.	.
N#Cc1c(-c2cccs2)cc(-c2cccs2)[nH]c1=O	i	-5	9	0	.	.
O=C(COC(=O)c1ccccc1NCc1ccco1)Nc1ccc2c(c1)OCO2	-4	12	45*	1	64*	50*
CC(C)C/C(O)=C/c1nc2cc(Cl)ccc2oc1=O	-1	7	-3	-1	.	.
Cc1ccc(-c2nc(CN(C)C)cc(CN(C)C)c2O)cc1	7	26	80*	-1	5	-5
COc1ccccc1-n1c(O)c(C=Nc2c(C)n(C)n(-c3ccccc3)c2=O)c(=O)[nH]c1=O	-4	37*	-6	-5	.	.
Cc1cccc(NS(=O)(=O)c2ccc(C(C)(C)C)cc2)n1	0	10	23	0	.	.
CN1C(=O)c2cc(NC(=O)Nc3ccccc3)ccc2OC[C@@H]2O[C@@H](CC(=O)NC3CCC3)CC[C@H]21	.	.	.	5	.	.
O=C(O)C[C@H]1C[C@@H]2c3cc(NC(=O)c4ccc5c(c4)OCO5)ccc3O[C@@H]2[C@H](CO)O1	.	.	.	0	.	.
Cc1ccc2cc(C#N)c(NCCNC(=O)C3CCC3)nc2c1C	0	-1	52*	-3	2	-2
N=c1c(C(=O)NCc2ccccc2)cc2c(=O)n3ccccc3nc2n1CCCN1CCOCC1	i	10	79*	-3	2	-4
CNc1nccc(-c2ccc(F)cc2)c1C#N	0	6	32*	21	145*	96*
SMILES	BH1578 lux ind	GDH-TPI counter-1	FBA Mtb inh	BioA inh	Mtb FBA confirm	GDH-TPI counter-2
CCC(=O)N(C)C[C@H]1Oc2ncc(/C=C/c3ccccc3)cc2C(=O)N([C@H](C)CO)C[C@@H]1C	.	.	.	-2	.	.
O=c1c2ccccc2[nH]c2ccc(O)cc12	0	-6	28*	-4	+	+
CCC(=O)N1C[C@@H](C)[C@H](OC)CN(C)C(=O)c2cc(NC(=O)C3CCCCC3)ccc2OC[C@@H]1C	.	.	.	-1	.	.
CCOC(=O)c1ccc2[nH]c(C)cc(=O)c2c1	1	14	36*	-1	+	196*
COc1ccc(CN(C)C[C@H]2Oc3ccc(NC(=O)CCC(F)(F)F)cc3CC(=O)N([C@H](C)CO)C[C@@H]2C)cc1	.	.	.	4	.	.
CCCc1nc2oc3c(NCC(C)O)ncnc3c2c2c1CCCC2 (stereo unspecified)	-1	1	36*	0	68*	45*
